What was measured:
Test in all cases: PBM binding z-score (relative to random genomic background probes); higher = stronger binding; sequences stand for … in GC…GCGATTGACAGCGTAGAATGAAGG
[1] = test system: RARb homodimer (NR concentration 270 nM)
How it was run: (§1)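 For binding z-scores, the reference was random background probes on custom Agilent 4×180K protein-binding microarrays. These arrays were incubated 1 h with ligand-free nuclear receptor dimers in PBS pH 7.4, 2% milk, 0.02% Triton X-100, 1 mM DTT, 0.2 mg/mL BSA and 0.4 mg/ml salmon testes DNA. Fluorescence was scanned after antibody detection of each partner (one per run) and regression-normalized.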

[2] = test system: RARg:RXRa (NR concentration 270 nM, RXRa partner concentration 90 nM)
How it was run: as §1

[3] = test system: RARg homodimer (NR concentration 270 nM)
How it was run: as §1

[4] = test system: RXRa DBDmut IVT, anti-RXR (DBD mutation: RXRa K156A/R161A, NR concentration 90 nM)
How it was run: as §1

[5] = test system: RXRa homodimer (NR concentration 180 nM)
How it was run: as §1

[6] = test system: THRa:RXRa (NR concentration 90 nM, RXRa partner concentration 90 nM)
How it was run: as §1

[7] = test system: THRa homodimer (NR concentration 90 nM)
How it was run: as §1

[8] = test system: VDR homodimer (NR concentration 270 nM)
How it was run: as §1

| Sequence | PBM binding z-score [1] | PBM binding z-score [2] | PBM binding z-score [3] | PBM binding z-score [4] | PBM binding z-score [5] | PBM binding z-score [6] | PBM binding z-score [7] | PBM binding z-score [8] |
| --- | --- | --- | --- | --- | --- | --- | --- | --- |
| ATCGAAAGGTCGACGAGGTGCGTATACACCGTTT | 2.58 | 3.76 | 3.9 | 0.716 | 4 | 2.46 | -0.328 | 0.77 |
| TATACAGGGTCACAGGCCAGAGTACGAATGTCGA | 3.83 | 5.96 | 5.41 | 2.61 | 6.79 | 3.92 | 1.94 | 2.51 |
| ATCTCTAGGTAAGACTCAGCTCAGTGAAGAACGC | 0.128 | -0.176 | 0.0732 | 0.0476 | -0.204 | 0.124 | 0.524 | 0.3 |
| ATTCGGAGGACAAAGGTCAGAGCTACGCCAGTGA | 4.59 | 5.89 | 5.52 | 0.937 | 5.03 | 3.41 | 0.717 | 1.32 |
| CCTAGCAGTCCAATCTGGGTCACTCAAGGCTTGA | 2.02 | 0.766 | 0.694 | 0.516 | 0.768 | 2.86 | 0.629 | 0.187 |
| TCGAGTAGGTTAGGGGTATTCAGAATGGCGTCGA | 0.614 | 0.141 | -0.12 | 0.297 | 0.649 | 0.317 | 0.194 | 0.305 |
| GATACAGGGTCAAGGCCCGAGTACGCGTATTGAT | 3.19 | 5.42 | 5 | 2.42 | 5.69 | 3.47 | 0.807 | 2.35 |
| AATACAGGGTCATCGTAGGCAAGAGTACGCACAG | 3.24 | 5.6 | 5.07 | 3.51 | 6.7 | 4.16 | 1.5 | 3.96 |
| CCGACTGGTGCAGAAAGGTTACCATACCATCCGG | 1.73 | 1.16 | 0.812 | -0.6 | 1.61 | 0.935 | -0.35 | -0.229 |
| GCTCGGAGGTCAAGGTCAGAGCTTTGTCCGTAGA | 5.13 | 7.02 | 7.59 | 3.19 | 7.07 | 4.24 | 2.72 | 3.21 |
| ATCGAAAGGTCGTGAGGTGCGTATACAGAAAGGC | 2.59 | 4.2 | 3.57 | 1.16 | 4.65 | 2.45 | -0.17 | 1.59 |
| CAGCCTAGGTCAGGGCCAGTTTAGGAGGAACGTT | 2.63 | 3.06 | 3.48 | 0.133 | 1.63 | 2.2 | 0.659 | -0.142 |
| TAGCCTAGGTCATGGGCCAGTACACCACGCGAAC | 2.88 | 4.3 | 4.65 | 0.275 | 3.7 | 2.99 | 1.48 | 0.985 |
| CCTTACGGGTTACTGACAGGTTATAGCATTTGGA | 0.885 | 2.22 | 0.806 | 0.177 | 1.54 | 1.11 | -0.00572 | 0.261 |
| TCTAGTTGGTCGAAGGTCACACACTCGAAATGCG | 3.99 | 4.39 | 3.86 | 1.37 | 4.15 | 3.07 | 1.83 | 1.97 |
| TCCTGTAGATCAACAGGAGGTTAAGAAAGATCGA | 0.374 | 0.894 | 0.158 | -0.0672 | 0.88 | 0.931 | -0.958 | -0.104 |
| ACTCGGAGGACAAAGGTCTGAGCTACGCCAGTGA | 0.62 | 0.869 | 0.954 | 0.352 | 0.0538 | 0.538 | -0.424 | -0.296 |
| CCTAGTTGGTCAGGAGGTCAGACACCGGATATGA | 3.57 | 3.8 | 3.09 | 0.173 | 2.74 | 2.43 | 1.11 | 1.42 |
| TCTCGGAGGACACGAAAGGTCAGAGCTCGACATC | 4.73 | 4.97 | 5.83 | 0.844 | 3.97 | 3.52 | 1.08 | 0.918 |
| TCTGCTAGGTGAACGATGGTCAGCTAATCTGCTA | 0.159 | 0.144 | 0.337 | -0.282 | 0.0585 | 0.529 | -0.885 | -0.782 |
| AATACAGGGTCACTAGGACAGAGTAGGTACGAAT | 3.32 | 5.16 | 4.79 | 2.9 | 5.5 | 3.64 | 1.72 | 2.97 |
| TCAGCTAGGTCAACGATGGTCAGCTAATCTGCTA | 3.49 | 3.89 | 4.83 | 1.11 | 2.49 | 2.88 | 0.578 | -0.3 |
| CCTGCTAGGTCAATGGTCAGCGAAAGCAGCTCGC | 2.63 | 3.65 | 4.18 | 1.73 | 2.11 | 2.32 | 0.558 | -0.0463 |
| TCTATTAGTCGATTAGGGCAACCGAAACAGCGGA | 0.367 | 0.53 | 0.468 | 0.914 | 0.681 | 0.811 | 0.361 | 0.0266 |
| GCTATTAGTCGAAAGGGCAACCGAATGATTCTCG | 2.08 | 1.09 | 1.5 | 0.643 | 0.86 | 0.548 | -0.36 | 0.289 |
| ACTGGTTGGTCAGCTGAGGTCACACACAATTCGG | 4.63 | 4.08 | 4.57 | 1.23 | 4.2 | 5.13 | 5.73 | 4.2 |
| GCGACTGGGGCAAAGCAGGTTACCATAAGGTTGG | 1.15 | 0.472 | 0.712 | -0.374 | 0.33 | 2.84 | 0.0306 | -0.59 |
| AGTCAAAGTCCAGGACGAGGTAACGTAAAGCACG | 0.381 | 0.451 | 0.688 | -0.0759 | 0.28 | 1.89 | 1.14 | -0.089 |

Source: the supplement of paper PMC6555819
